Reference: PubChem BioAssay (NCI)
The panel holds about 79,000 compounds, 15% with a hit somewhere; the sample as a whole holds those more often. Activity calls are given as the source filed them. Cut-off read from the data, not from the text of the source: active = growth inhibition above about 70%; inactive = the rest.

Assay: NCI Yeast Anticancer Drug Screen. Data for the bub3 strain (AID 167)
Conditions: S. cerevisiae bub3 mutant strain, at 50.0 µM, active compounds read high
Summary of the method: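 Inhibition values come from growth of compound-treated mutant yeast normalised to vehicle-treated controls.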

Row | Structure (SMILES) | growth inhibition
1 | O=P1(N(CCCl)CCCl)Nc2cc3ccccc3cc2N1 | -15.5% (inactive)
2 | CC(C)N1CC(COc2cccc3ccccc23)OP1(=O)N(CCCl)CCCl (stereo not drawn) | 98.4% (active)
3 | CC(=O)c1ccc([As](=O)(O)O)cc1 | -29.1% (inactive)
4 | NC1=C(N2CC2)C(=O)C(N)=C(N2CC2)C1=O | -25.6% (inactive)
5 | Cc1cc(NN=O)nc(C)n1 | -1.8% (inactive)
6 | O=[N+]([O-])O.[Sm] | 15.7% (inactive)
7 | COc1ccc(C(OCC2OC(n3ccc(NC(=O)c4ccccc4)nc3=O)CC2OP2(=S)SCCS2)(c2ccccc2)c2ccc(OC)cc2)cc1 (stereo not drawn) | 37% (inactive)
8 | CC1=CC(=O)NP(=O)(Oc2ccc(C)cc2)N1 (stereo not drawn) | -25.3% (inactive)
9 | CC1CN1P1(N2CC2C)=NP(N2CC2C)(N2CC2C)=NP(N2CC2C)(N2CC2C)=N1 (stereo not drawn) | -2.2% (inactive)
10 | O=P1(C(Cl)Cl)OCCCO1 | -0.15% (inactive)
11 | C[CH2][Sn]1([CH2]C)[O]OC(c2ccccc2)[O]1 (stereo not drawn) | 14.1% (inactive)
12 | COc1ccc2n[se]nc2c1 | 51.6% (inactive)
13 | CC1(C)CC(O)CC(C)(C)N1O | 20.2% (inactive)
14 | COP12(OC)NC(=O)OC1(C(F)(F)F)c1ccccc1O2 (stereo not drawn) | -28% (inactive)
15 | CCOP(=S)(OCC)OP(=O)(CC)CC | 9.2% (inactive)
16 | CN(C)/N=C(\CCN1CCCC1)CC(c1ccccc1)c1c(O)c2ccccc2oc1=O (stereo not drawn) | 49.9% (inactive)
17 | CC(CN1CCCCCC1)C(C#N)(c1ccccc1)c1ccccc1 (stereo not drawn) | 46% (inactive)
18 | COc1ccc(N2CC=C(c3ccccc3)OP2(=O)N2CC2)cc1 (stereo not drawn) | 0.95% (inactive)
